Laboratory results from ChEMBL document CHEMBL1961873, “Compounds: GSK PKIS; Assays: Nanosyn kinase panel” (2012).

Tests used:
[1] = biological target: T1, Tyrosine-protein kinase ITK/TSK (Homo sapiens) (UniProt Q08881); conditions: at 1 µM;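 further: values are mean percent inhibition of ITK from the GSK PKIS screen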
T1 sequence (whole entry): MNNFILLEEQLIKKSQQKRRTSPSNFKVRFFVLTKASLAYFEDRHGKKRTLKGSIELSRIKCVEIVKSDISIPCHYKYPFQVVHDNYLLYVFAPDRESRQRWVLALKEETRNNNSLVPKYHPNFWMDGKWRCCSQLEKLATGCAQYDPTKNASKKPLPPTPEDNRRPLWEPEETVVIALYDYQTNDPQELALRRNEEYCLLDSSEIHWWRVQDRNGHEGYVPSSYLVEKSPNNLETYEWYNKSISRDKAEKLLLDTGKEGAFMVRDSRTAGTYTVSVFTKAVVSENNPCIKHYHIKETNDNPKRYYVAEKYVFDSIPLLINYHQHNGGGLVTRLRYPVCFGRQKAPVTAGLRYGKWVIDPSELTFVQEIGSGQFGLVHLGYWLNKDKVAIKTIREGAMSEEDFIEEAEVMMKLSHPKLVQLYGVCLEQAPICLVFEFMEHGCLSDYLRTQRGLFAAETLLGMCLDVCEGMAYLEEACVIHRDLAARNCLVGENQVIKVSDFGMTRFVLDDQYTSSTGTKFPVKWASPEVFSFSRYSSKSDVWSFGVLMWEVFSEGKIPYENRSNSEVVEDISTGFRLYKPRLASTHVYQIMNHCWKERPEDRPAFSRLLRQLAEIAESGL

[2] = biological target: Tyrosine-protein kinase JAK1 (Homo sapiens) (UniProt P23458); conditions: at 0.1 µM
Tyrosine-protein kinase JAK1 (Homo sapiens), sequence (P23458 whole entry): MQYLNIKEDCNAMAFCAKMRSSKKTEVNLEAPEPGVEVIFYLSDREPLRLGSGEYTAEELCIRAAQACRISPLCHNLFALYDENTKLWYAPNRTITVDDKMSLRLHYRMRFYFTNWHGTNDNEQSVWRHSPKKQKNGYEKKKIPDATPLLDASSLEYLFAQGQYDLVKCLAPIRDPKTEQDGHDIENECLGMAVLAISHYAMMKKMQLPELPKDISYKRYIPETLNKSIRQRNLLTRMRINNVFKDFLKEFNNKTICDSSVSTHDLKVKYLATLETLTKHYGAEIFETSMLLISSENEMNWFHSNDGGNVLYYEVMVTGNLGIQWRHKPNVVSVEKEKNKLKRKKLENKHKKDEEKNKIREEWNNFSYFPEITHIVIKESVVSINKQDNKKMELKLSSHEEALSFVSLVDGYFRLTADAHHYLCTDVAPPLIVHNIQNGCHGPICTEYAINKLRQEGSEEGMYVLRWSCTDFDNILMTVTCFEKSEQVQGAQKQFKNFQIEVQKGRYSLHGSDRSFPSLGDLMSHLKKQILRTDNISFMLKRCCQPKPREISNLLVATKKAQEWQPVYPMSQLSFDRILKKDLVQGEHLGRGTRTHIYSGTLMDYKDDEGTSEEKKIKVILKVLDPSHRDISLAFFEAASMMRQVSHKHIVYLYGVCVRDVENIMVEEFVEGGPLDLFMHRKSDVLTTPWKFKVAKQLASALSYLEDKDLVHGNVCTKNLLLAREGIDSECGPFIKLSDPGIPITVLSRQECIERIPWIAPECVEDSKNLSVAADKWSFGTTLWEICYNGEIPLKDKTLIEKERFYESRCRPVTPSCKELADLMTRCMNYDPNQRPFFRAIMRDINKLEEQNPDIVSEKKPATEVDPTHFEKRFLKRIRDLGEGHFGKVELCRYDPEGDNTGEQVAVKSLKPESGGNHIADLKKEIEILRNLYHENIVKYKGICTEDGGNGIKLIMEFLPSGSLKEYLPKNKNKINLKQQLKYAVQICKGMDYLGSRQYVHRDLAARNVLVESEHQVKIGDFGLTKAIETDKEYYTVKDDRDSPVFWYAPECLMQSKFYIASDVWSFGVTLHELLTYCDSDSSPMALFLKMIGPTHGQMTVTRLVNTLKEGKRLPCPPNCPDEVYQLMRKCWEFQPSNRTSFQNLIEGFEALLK

[3] = biological target: Tyrosine-protein kinase JAK1 (Homo sapiens) (UniProt P23458); conditions: at 1 µM
[4] = biological target: Tyrosine-protein kinase JAK2 (Homo sapiens) (UniProt O60674); conditions: at 0.1 µM
Tyrosine-protein kinase JAK2 (Homo sapiens), sequence (O60674 whole entry): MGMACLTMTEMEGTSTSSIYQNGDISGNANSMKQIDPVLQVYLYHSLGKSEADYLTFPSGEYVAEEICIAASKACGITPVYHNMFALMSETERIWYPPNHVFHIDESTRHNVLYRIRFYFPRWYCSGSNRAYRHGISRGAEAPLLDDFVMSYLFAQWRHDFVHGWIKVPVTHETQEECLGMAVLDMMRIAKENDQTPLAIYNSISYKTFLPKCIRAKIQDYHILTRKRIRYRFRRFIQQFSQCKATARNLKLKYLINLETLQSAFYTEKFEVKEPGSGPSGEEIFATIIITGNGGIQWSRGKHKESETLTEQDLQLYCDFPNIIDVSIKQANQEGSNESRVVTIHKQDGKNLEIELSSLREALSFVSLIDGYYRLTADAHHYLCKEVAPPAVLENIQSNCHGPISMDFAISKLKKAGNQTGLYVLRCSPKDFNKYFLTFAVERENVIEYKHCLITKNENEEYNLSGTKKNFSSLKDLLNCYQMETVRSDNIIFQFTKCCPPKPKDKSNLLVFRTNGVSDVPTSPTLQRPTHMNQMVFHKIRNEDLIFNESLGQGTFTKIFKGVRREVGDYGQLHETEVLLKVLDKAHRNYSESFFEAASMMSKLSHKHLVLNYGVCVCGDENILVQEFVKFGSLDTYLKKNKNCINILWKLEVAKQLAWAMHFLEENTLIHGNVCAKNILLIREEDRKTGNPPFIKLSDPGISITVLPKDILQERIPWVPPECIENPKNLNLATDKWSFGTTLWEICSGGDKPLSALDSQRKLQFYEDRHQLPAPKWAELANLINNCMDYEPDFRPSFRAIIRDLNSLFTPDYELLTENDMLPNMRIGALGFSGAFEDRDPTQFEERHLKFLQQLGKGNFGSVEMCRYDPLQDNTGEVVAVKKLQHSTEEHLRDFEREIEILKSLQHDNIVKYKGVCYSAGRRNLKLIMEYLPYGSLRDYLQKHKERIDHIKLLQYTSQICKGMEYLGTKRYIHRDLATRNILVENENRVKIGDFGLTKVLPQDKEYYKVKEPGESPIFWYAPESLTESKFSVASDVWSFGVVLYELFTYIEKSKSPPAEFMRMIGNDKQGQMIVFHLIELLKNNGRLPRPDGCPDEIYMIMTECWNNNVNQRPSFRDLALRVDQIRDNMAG

[5] = biological target: Tyrosine-protein kinase JAK2 (Homo sapiens) (UniProt O60674); conditions: at 1 µM
[6] = biological target: T2, Tyrosine-protein kinase JAK3 (Homo sapiens) (UniProt P52333); conditions: at 0.1 µM
T2 sequence (whole entry): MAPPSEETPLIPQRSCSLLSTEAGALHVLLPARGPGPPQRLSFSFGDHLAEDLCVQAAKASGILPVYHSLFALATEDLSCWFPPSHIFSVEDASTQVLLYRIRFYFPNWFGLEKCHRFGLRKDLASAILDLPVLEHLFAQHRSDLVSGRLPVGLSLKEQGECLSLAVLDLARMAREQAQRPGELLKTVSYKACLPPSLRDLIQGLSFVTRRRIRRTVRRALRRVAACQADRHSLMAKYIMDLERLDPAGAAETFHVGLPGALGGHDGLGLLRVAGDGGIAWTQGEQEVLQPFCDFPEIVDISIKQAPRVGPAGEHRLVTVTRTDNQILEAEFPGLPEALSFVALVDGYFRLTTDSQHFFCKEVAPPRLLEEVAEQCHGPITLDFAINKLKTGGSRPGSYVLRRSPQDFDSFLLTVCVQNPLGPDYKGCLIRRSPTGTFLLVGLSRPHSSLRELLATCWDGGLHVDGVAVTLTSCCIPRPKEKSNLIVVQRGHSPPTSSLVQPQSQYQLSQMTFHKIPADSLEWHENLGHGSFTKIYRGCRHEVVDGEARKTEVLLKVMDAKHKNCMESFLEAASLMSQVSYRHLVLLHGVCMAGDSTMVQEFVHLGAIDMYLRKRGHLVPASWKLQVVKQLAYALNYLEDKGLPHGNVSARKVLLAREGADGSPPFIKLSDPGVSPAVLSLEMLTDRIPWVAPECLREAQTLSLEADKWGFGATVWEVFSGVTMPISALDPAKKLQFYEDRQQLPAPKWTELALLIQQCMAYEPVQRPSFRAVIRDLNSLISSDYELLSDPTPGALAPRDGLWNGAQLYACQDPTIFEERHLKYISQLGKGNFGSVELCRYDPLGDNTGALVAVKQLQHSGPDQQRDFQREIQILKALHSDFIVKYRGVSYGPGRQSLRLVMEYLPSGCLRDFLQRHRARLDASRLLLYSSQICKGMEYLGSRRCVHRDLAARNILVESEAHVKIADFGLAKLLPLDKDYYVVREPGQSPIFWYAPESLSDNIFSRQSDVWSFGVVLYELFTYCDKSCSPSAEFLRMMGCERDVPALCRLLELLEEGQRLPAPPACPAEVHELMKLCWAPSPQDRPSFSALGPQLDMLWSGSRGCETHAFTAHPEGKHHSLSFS

[7] = biological target: T2, Tyrosine-protein kinase JAK3 (Homo sapiens); conditions: at 1 µM
[8] = biological target: Vascular endothelial growth factor receptor 2 (Homo sapiens) (UniProt P35968); conditions: at 0.1 µM
Vascular endothelial growth factor receptor 2 (Homo sapiens), sequence (P35968 whole entry): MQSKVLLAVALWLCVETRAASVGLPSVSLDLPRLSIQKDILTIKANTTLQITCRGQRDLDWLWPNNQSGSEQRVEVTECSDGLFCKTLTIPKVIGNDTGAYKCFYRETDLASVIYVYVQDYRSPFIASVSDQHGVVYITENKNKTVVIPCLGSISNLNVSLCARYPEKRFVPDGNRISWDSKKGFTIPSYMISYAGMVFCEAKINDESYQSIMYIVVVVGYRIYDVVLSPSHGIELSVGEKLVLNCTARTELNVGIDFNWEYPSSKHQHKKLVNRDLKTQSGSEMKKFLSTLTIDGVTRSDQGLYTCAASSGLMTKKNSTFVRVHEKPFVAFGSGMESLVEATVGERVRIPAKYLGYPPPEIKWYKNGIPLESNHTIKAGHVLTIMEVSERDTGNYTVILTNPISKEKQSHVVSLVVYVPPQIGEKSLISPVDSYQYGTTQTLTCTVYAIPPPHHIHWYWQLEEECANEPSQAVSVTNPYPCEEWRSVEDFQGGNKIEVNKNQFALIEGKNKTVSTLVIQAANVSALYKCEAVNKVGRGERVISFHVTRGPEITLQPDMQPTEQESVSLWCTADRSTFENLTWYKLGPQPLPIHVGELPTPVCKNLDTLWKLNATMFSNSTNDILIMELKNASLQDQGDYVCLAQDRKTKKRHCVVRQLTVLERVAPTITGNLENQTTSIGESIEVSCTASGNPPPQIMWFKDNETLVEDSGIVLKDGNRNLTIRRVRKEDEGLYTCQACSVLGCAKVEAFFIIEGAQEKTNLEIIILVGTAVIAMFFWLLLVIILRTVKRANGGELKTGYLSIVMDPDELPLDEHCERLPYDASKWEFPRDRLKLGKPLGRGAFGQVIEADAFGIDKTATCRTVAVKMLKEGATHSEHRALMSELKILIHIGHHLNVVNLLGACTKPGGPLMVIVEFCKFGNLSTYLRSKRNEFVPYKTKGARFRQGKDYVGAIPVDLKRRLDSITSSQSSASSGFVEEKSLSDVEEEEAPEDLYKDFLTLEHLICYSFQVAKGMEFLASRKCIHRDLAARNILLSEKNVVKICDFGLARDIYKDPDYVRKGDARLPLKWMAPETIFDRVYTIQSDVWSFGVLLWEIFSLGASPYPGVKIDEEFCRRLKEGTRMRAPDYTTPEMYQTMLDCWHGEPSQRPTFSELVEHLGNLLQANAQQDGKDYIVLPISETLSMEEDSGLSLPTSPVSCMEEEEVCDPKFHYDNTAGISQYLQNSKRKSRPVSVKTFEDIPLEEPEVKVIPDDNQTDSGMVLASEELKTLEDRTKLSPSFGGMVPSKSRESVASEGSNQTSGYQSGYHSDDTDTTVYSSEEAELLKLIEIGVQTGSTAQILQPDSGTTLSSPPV

[9] = biological target: Vascular endothelial growth factor receptor 2 (Homo sapiens) (UniProt P35968); conditions: at 1 µM
[10] = biological target: Mast/stem cell growth factor receptor Kit (Homo sapiens) (UniProt P10721); conditions: at 0.1 µM;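 further: values are mean inhibition of KIT, from the GSK PKIS dataset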
Mast/stem cell growth factor receptor Kit (Homo sapiens), sequence (P10721 whole entry): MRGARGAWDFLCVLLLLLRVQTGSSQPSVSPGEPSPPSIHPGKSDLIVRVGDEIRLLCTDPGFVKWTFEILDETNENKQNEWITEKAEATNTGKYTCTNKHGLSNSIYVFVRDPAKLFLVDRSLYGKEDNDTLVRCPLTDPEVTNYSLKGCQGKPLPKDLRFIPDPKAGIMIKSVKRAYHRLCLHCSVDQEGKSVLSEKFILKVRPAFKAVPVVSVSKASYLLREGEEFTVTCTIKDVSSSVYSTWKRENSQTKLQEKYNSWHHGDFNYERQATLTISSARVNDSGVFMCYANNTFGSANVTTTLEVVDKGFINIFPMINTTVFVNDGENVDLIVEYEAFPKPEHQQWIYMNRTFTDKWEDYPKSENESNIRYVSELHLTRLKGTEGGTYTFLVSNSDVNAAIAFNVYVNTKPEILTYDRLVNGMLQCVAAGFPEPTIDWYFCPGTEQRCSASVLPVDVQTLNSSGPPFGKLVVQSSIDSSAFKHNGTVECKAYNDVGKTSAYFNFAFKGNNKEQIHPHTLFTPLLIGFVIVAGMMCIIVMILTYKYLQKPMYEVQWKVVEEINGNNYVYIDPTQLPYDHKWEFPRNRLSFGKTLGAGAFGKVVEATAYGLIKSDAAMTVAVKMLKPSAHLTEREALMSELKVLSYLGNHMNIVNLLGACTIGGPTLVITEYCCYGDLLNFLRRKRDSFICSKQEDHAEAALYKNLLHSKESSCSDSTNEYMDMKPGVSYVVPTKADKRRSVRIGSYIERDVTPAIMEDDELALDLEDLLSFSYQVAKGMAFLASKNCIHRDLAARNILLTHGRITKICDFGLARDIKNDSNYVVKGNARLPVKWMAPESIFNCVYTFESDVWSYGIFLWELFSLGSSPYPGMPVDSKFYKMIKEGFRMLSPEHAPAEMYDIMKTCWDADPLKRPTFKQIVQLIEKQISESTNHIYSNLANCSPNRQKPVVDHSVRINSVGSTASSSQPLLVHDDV

| Structure (SMILES) | inhibition [1] [%] | inhibition [2] [%] | inhibition [3] [%] | inhibition [4] [%] | inhibition [5] [%] | inhibition [6] [%] | inhibition [7] [%] | inhibition [8] [%] | inhibition [9] [%] | inhibition [10] [%] |
| --- | --- | --- | --- | --- | --- | --- | --- | --- | --- | --- |
| COc1ccc(-c2nn3ncccc3c2-c2ccnc(Nc3ccc(Cl)c(C(F)(F)F)c3)n2)cc1 | 0.32 | 1.77 | 10.6 | -0.46 | -0.98 | -0.77 | -0.67 | 1.69 | 4.52 | 1.4 |
| CNC(=O)c1cncc(/C=C/c2c(Cl)cccc2Cl)c1 | -1.73 | 2.61 | 2.48 | 1.58 | 2.6 | -4.61 | -3.71 | 6.02 | 13.1 | 5.81 |
| COc1cc2ncn(-c3cc(OCc4ccccc4C(F)(F)F)c(C(N)=O)s3)c2cc1OC | -0.36 | 1.72 | 2.62 | 1.67 | 1.84 | -6.46 | -2.61 | 21.7 | 68.9 |  |
| CCn1c(-c2nonc2N)nc2c(C#CC(C)(C)O)nc(CN3CCCC3)cc21 | 0.72 | 1.82 | 3.25 | 0.37 | -0.34 | 0.46 | 1.49 | 5.26 | 20.1 | -3.09 |
| COc1cc2ncn(-c3cc(OCc4ccccc4Cl)c(C(N)=O)s3)c2cc1OC | 3.19 | 0.17 | 5.86 | 0.18 | 0.34 | 0.35 | 4.86 | 12.2 | 53.9 | 0.54 |
| CCn1c(-c2nonc2N)nc2cnc(Oc3cccc(NC(=O)c4ccc(OCCN5CCOCC5)cc4)c3)cc21 | 0.94 | 4.42 | 12.1 | 5.74 | 1.29 | 0.31 | -0.45 | 5.67 | 7.83 | 5.45 |
| COc1cc2ncn(-c3cc(O[C@H](C)c4ccccc4Cl)c(C(N)=O)s3)c2cc1OC | 8.66 | 8.61 | 21.9 | 1.66 | 6.6 | 0.32 | 25.9 | 36.4 | 72.5 | 7.11 |
| CCCN1CCC=C(c2ccc(Nc3nc(Nc4ccccc4C(N)=O)c4cc[nH]c4n3)c(C)c2)C1 | 7.61 | 2.14 | 3.46 | 2.19 | 2.74 | -1.04 | 0.49 | 0.98 | 17.7 | 4.24 |
| Nc1ncnc2occ(-c3ccc(NC(=O)Nc4cccc(C(F)(F)F)c4)cc3)c12 | 12.3 | 0.84 | 11.8 | 1.98 | 9.83 | -4.17 | -2.01 | 73.5 | 77.3 | 94.9 |
| CC1=C(C(=O)Nc2ccc3[nH]ncc3c2)C(c2ccc(F)cc2)NC(=O)N1 (centres undefined) | 1.33 | 14.4 | 70.3 | 2.59 | 35.1 | 1.07 | 30.8 | 4.24 | 12.3 | 5.14 |
| CS(=O)(=O)CCN(CC#N)Cc1ccc(-c2ccc3ncnc(Nc4ccc(OCc5cccc(F)c5)c(Cl)c4)c3c2)o1 | -3.44 | 0.62 | 1.2 | 1.36 | 1.26 | -5.68 | -5.16 | 4.09 | 7.7 | -0.23 |
| COc1cc2c(cc1Nc1nc(N3CCc4ccccc43)c3cc[nH]c3n1)N(C(=O)CN(C)C)CC2 | 1.52 | -0.01 | -3.36 | 1.69 | 0.18 | 0.19 | 0.18 | 1.11 | 0.21 | 3.11 |
| CCn1c(-c2nonc2N)nc2cncc(C(=O)N3CC[C@H](N)C3)c21 | 1.18 | -1.1 | 22.4 | 0.61 | 1.25 | -0.95 | -0.29 | 7.05 | 15.8 | 5.39 |
| CS(=O)(=O)Nc1ccc(N/C=C2\C(=O)Nc3ccccc32)cc1 | 3.61 | 0.26 | 5.33 | -0.93 | 1.03 | 0.43 | 8.16 | 6.66 | 46.7 | 17.6 |
| O=C1NC(=O)C(c2cccc(Cl)c2)=C1Nc1ccc(O)c(Cl)c1 | 1.28 | 2.54 | 7.81 | 0.65 | 2.24 | 3.49 | 51.4 | 3.41 | 20.1 | -3.91 |
| O=C1Nc2ccc(C(=O)c3ccco3)cc2C1=Cc1cc(Cl)c(O)c(Cl)c1 | 3.21 | 5.2 | 7.05 | 2.07 | 6 | 12.7 | 66.9 | 6.41 | 18.7 | 16.6 |
| NC(=O)c1ccc(-c2nc(-c3ccccn3)c(-c3ccc4c(c3)OCO4)[nH]2)cc1 | 1.43 | 3.36 | 8.87 | 1.02 | 1.92 | -1.26 | 0.2 | 2.91 | 3.09 | 1.09 |

| Structure (SMILES) | inhibition [1] [%] | inhibition [2] [%] | inhibition [3] [%] | inhibition [4] [%] | inhibition [5] [%] | inhibition [6] [%] | inhibition [7] [%] | inhibition [8] [%] | inhibition [9] [%] | inhibition [10] [%] |
| --- | --- | --- | --- | --- | --- | --- | --- | --- | --- | --- |
| COC(=O)Nc1nc2cc(Oc3cccc(NC(=O)Nc4cc(C(F)(F)F)ccc4F)c3)ccc2[nH]1 | 0.67 | 0.78 | 4.36 | -0.5 | -0.07 | 1.1 | 2.02 | 19.1 | 63.5 | 4.16 |
| NS(=O)(=O)c1ccc(N/N=C2\C(=O)Nc3ccc(C(=O)NCCc4c[nH]cn4)cc32)cc1 | 3.56 | 5.75 | 0.16 | 2.27 | 2.46 | 0.03 | 3.43 | 12.9 | 43.3 | 5.68 |
| CS(=O)(=O)CCNCc1ccc(-c2ccc3ncnc(Nc4ccc(OCc5cccc(F)c5)c(C(F)(F)F)c4)c3c2)o1 | 0.72 | 3.98 | 13.3 | 0.47 | 1.17 | -0.58 | -0.15 | 3.99 | 3.93 | 3.96 |
| Fc1cccc(COc2ccc(Nc3ncnc4sc(-c5cccs5)cc34)cc2Cl)c1 | 1.32 | -0.79 | -0.37 | -0.63 | 0.58 | 1.46 | 1.31 | 4.41 | 7.67 | 9.52 |
| Cc1ccc(C(=O)NC2CCCCC2)cc1-c1ccc(C(=O)NCC2CC2)cc1 | 2.35 | 9.94 | 9.1 | 3.28 | 4.08 | 0.78 | 3.02 | 7.88 | 8.4 | 4.54 |
| [O-][S+]1CCN(Cc2ccc(-c3ccc4ncnc(Nc5ccc(OCc6ccccc6)c(F)c5)c4c3)o2)CC1 | 2.13 | 0.52 | 0.63 | 0.4 | 0.64 | 0.01 | -0.11 | 2.98 | 6.19 | 2.02 |
| COc1ccc(-c2coc3ncnc(N)c23)cc1 | 1.48 | 0.98 | 2.67 | 1.71 | 2.08 | -1.56 | 2.35 | 6.15 | 9 | 5.17 |
| Nc1nc(-c2ccccn2)c(-c2ccc3ncccc3n2)s1 | 2.48 | 0.52 | 4.22 | -0.07 | 2 | -1.07 | -0.57 | 3.52 | 8.02 | 3.79 |
| COc1cc2ncn(-c3cc(O[C@@H](C)c4ccccc4Cl)c(C(N)=O)s3)c2cc1OC | 3.19 | 0.34 | 3.27 | 2.38 | 1.08 | -3.05 | 1.97 | 18 | 67.7 | 4.65 |
| Cc1nn(C)c2cc(N(C)c3ccnc(Nc4cccc(S(N)(=O)=O)c4)n3)ccc12 | 8.33 | 12.3 | 54.9 | 7.43 | 59.5 | -0.24 | 27.3 | 45.4 | 68.5 | 47 |
| COc1ccccc1Nc1ncc(-c2ccccc2)o1 | 3.07 | 4.14 | 5.2 | 0.56 | -0.51 | -3.6 | -1.96 | 10.6 | 19.2 | 78.2 |
| CC1=C(C(=O)Nc2ccc3[nH]ncc3c2)C(c2ccc(Cl)c(Cl)c2)CC(=O)N1 (centres undefined) | 0.67 | 5.41 | 36.6 | 1.94 | 23.5 | 0.78 | 18 | 3.14 | 5.12 | 3.22 |
| Fc1cccc(COc2ccc(Nc3ncnc4cc(-c5ccc[nH]5)sc34)cc2Cl)c1 | -1.9 | 2.84 | 13.6 | 1.26 | 3.62 | -3.97 | -1.5 | 6.01 | 11.8 | 2.16 |
| c1cnn2ncc(-c3ccnc(Nc4ccc5c(c4)OCCO5)n3)c2c1 | 5.82 | 8.27 | 19.7 | 2.1 | 20.6 | 1.94 | 46 | 9.54 | 37.4 | 95 |
| CN1CCC(C(=O)Nc2n[nH]c3nnc(-c4ccccc4)cc23)CC1 | 2.38 | 4.13 | 17.6 | 1.08 | 1.05 | -1.09 | -0.3 | 2.34 | 10.6 | 4.36 |
| Cc1cccc(-c2n[nH]cc2-c2ccc3ncccc3n2)n1 | 1.48 | -0.09 | 3.85 | -0.23 | -0.14 | 0.65 | 3.06 | 61.3 | 83.2 | -0.25 |
